# Bioassay records: PubChem BioAssay, The Scripps Research Institute Molecular Screening Center
# This is a sample that favours compounds with a hit; in the whole collection about 4.1% have one here.
# hcDAF12 agonist – H. contortus DAF-12 nuclear receptor activators, primary screen, cell-based, luminescence, HEK293, lit1-tk-luc reporter | activation, % at 6.8 µM | HEK293 hcDAF-12 lit1-tk-luc reporter; 0% DMSO, 100% Δ7-dafachronic acid | AID 652067, 2013 | 370,000 tested, 1.4% active;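 active = activation above the mean of all tested compounds plus 3 SD, cut at about 5.5% in these data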;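 note: 100% = response to 3 µM Δ7-dafachronic acid high control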
# hgDAF-12 ag – H. glycines DAF-12 receptor agonists, primary screen, cell-based, luminescence, HEK293, GAL4 fusion, UAS-luciferase; Nuclear hormone receptor DAF-12 (Heterodera glycines), GAL4 fusion; HEK293 GAL4-hgDAF12 UAS-luciferase reporter, agonist luminescence; normalized to butyrate control; activation, % at 6.8 µM; 370,000 tested, 1.8% active; AID 687014, 2013;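 active = activation above a cutoff set at the mean of all screened compounds plus 3 SD, cut at about 10% in these data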;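 note: 0% = DMSO wells and 100% = sodium butyrate wells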
# DAX1 inh-1 – DAX1 (NR0B1) inhibitors on StAR promoter, primary screen, cell-based, luminescence, SF-1 (NR5A1), full-length DAX-1; HEK293T StAR-luciferase reporter, SF-1/DAX-1 repression relief; inhibition, % at 6.8 µM; 370,000 tested, 1.1% active;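 active = inhibition above the mean over all tested compounds plus 3 SD, cut at about 3.6% in these data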;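 note: 0% = DAX-1 cells with DMSO and 100% = cells lacking DAX-1 with DMSO; higher inhibition means more luminescence from relief of DAX-1 repression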
# ssDAF-12 act – S. stercoralis DAF-12 nuclear receptor activators, primary screen, cell-based, luminescence, HEK293, GRIP1 co-expression, lit1-tk-luc; HEK293 ssDAF-12/GRIP1 lit1-tk-luc reporter; % of 3 µM dafachronic acid response; activation, % at 6.8 µM; 370,000 tested, 1% active;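 active = activation above the mean over all tested compounds plus 3 SD, cut at about 0.9% in these data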;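 note: 0% = DMSO-only wells and 100% = 3 µM delta7-dafachronic acid wells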
# DAX1 inh-2 – DAX1 (NR0B1) inhibitors, primary screen, cell-based, HEK293, Gal4-DAX1, luciferase luminescence; Nuclear receptor subfamily 0 group B member 1 (Homo sapiens), P51843; HEK293 Gal4-DAX1 luciferase reporter; inhibition, % at 6.75 µM; 340,000 tested, 0.99% active;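 active = inhibition above the mean over all tested compounds plus 3 SD, cut at about 4.2% in these data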;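 note: 0% = DAX1-transfected cells with DMSO and 100% = empty-vector control cells with DMSO; inhibition shows as a rise in luminescence from relieved DAX1 repression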
# Target sequence (P51843 207-470 limits assumed): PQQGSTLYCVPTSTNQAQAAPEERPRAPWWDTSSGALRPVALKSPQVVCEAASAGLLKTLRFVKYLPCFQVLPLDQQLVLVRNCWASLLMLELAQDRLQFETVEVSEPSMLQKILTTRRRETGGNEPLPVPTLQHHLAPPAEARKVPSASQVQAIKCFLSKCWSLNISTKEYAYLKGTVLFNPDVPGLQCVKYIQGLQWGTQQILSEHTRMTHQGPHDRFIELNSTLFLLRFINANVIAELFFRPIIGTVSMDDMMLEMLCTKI
# Numbers without * were called inactive; nt = no result given.
SMILES,hcDAF12 agonist,hgDAF-12 ag,DAX1 inh-1,ssDAF-12 act,DAX1 inh-2
CCN1CCCC1CNS(=O)(=O)c1cccc(C(F)(F)F)c1 (stereo not drawn),0.6,3.0,0.7,-1.5,-0.5
CS(=O)(=O)N1CCN(Cc2cc(=O)n3ccsc3n2)CC1,-0.8,-0.6,-0.3,-1.6,5.2*
O=C(NCCCl)C1Cc2c(ccc3ccccc23)O1 (stereo not drawn),0.0,-0.8,-0.7,-0.4,2.0
CCOC(=O)c1cc(OC)c2cccc(CN3CCCC(C)(C(=O)NCCOC)C3)c2c1 (stereo not drawn),-2.9,-3.0,-1.2,-1.1,nt
Cc1ccc(-n2nnnc2CSc2nnc(-c3ccc(O)cc3)o2)cc1,-0.7,1.8,-1.1,-1.0,0.2
COc1cc(C2NC(=O)CCC2[N+](=O)[O-])c(OC)cc1Br (stereo not drawn),-0.5,-2.7,1.2,0.9*,-0.3
CCC(C(=O)O)n1c(C(F)(F)F)nc2ccccc21 (stereo not drawn),-1.0,0.5,0.1,-1.2,2.5
Cc1ccc(C(=O)C=CC=Cc2ccccc2)cc1,-0.3,3.1,1.4,-0.6,4.5*
c1csc(CNc2ncnc3ccc(-c4ccc5c(c4)OCO5)cc23)n1,1.9,1.4,nt,-0.6,nt
Cc1ccc(C)c(NC(=O)c2cnn3ccccc23)c1,-0.8,2.9,-1.4,-1.6,-0.3
Cc1ccc(C)c(-c2nc3cc(N)ccc3o2)c1,-4.8,-6.8,-1.3,-2.3,-2.1
COc1cc(COCC(O)CN2C(C)CCCC2C)cc(OC)c1OC (stereo not drawn),2.4,1.2,0.0,-1.7,4.6*
CCc1cc2c(nc1CC)CCCN2S(=O)(=O)c1ccccc1,-2.7,-0.8,1.5,-0.9,nt
CC(Sc1nc2ccccc2s1)C(=O)N1CCOCC1 (stereo not drawn),3.0,3.3,0.8,1.2*,2.2
CC1(C)CNC(=O)c2sc(N3CCCCC3)nc2C1,0.0,1.0,0.0,-0.2,5.6*
CCN(CC)CCNC(=O)c1cc2c(-c3cccc(OC)c3)nn(C)c2s1,5.4,3.9,0.6,1.2*,-0.3
Cc1ccc(N(C)S(=O)(=O)c2cccc(C(=O)N(C)Cc3cnn(-c4ccccc4)c3)c2)cc1,-1.5,-4.3,-1.5,-1.4,-1.8
CCOC(=O)N(C)C[C@@H]1OCc2cnnn2CCCC(=O)N([C@@H](C)CO)C[C@@H]1C,0.5,-2.1,1.8,-0.2,1.1
N#C/C(=C\c1ccccc1O)C(=O)Nc1ccccn1,5.8*,4.3,0.2,0.7,1.2
NNc1nc2c(-c3ccc(F)cc3)nnn2c2ccccc12,6.4*,10.5*,1.5,1.3*,2.0
O=C(CSc1nc2ccccc2[nH]1)N/N=C/c1ccncc1,1.4,-0.4,0.0,-1.4,nt
O=C(Nc1ccc(S(=O)(=O)Nc2ncccn2)cc1)c1ccccc1Br,-1.0,-0.4,0.5,-1.4,-0.2
CCOC(=O)N(C)[C@H]1C[C@H]2c3[nH]c4cccc(-c5cccc(F)c5)c4c3CCN2C(=O)[C@H]1[C@H](C)O,-2.5,-2.4,-0.9,-1.8,nt
Cc1cccc2c(N)c3c(nc12)CCCC3 (tested in a mixture with another compound),0.5,2.2,0.0,-0.1,1.8
CN1C(=O)/C(=C\c2ccc(OC(=O)c3ccco3)cc2)SC1=S,0.1,-0.3,-0.3,-0.6,0.4
SMILES,hcDAF12 agonist,hgDAF-12 ag,DAX1 inh-1,ssDAF-12 act,DAX1 inh-2
CC(=O)NC(CC(=O)OCC(=O)NCCc1ccccc1)c1ccccc1 (stereo not drawn),-0.2,-0.8,2.0,-0.7,1.2
Cc1ncoc1C(=O)Nc1ncc([N+](=O)[O-])s1,3.4,11.9*,2.9,-0.5,0.1
COc1ccc(N=Nc2nc3cc(Br)c(Br)cc3n2C)c(OC)c1,0.9,0.2,0.1,1.6*,-0.6
CCCCn1c(N)c(N(CCC(C)C)C(=O)CN2C(=O)C3CCCCC3C2=O)c(=O)[nH]c1=O (stereo not drawn),0.5,-2.8,1.0,-0.8,-0.2
O=C1NC(=O)C2(CCOc3ccc(F)cc32)N1 (stereo not drawn),-0.3,0.2,0.6,-0.6,nt
COc1ccccc1N1CCN(/N=C/C(Cl)=C/c2ccccc2)CC1,2.0,7.7,0.6,-0.5,5.0*
Cc1cc(C)cc(NC(=O)C2(C(=O)C3CC3)CC(c3ccccc3C(F)(F)F)=NO2)c1 (stereo not drawn),-0.1,-1.0,-0.9,-1.3,nt
O=C(CCCC(=O)N1CCN(c2ccccc2F)CC1)N1CCN(c2ccccc2F)CC1,-1.5,-0.5,0.5,-1.2,1.8
CCN1CCCC1CNS(=O)(=O)c1ccc(F)c(Cl)c1 (stereo not drawn),-1.6,3.7,0.1,-0.9,4.4*
N#CC1=C(N)Oc2c(ccc3cccnc23)C1c1ccccc1 (stereo not drawn),-1.9,-1.9,-2.4,-0.9,0.5
Cc1cc(O)c(C(=O)c2ccccc2C(=O)O)cc1C,6.4*,-0.4,-0.3,-0.9,1.5
C=CCNc1nc2cc(-c3ccccc3OC)sc2c(=O)n1C,1.9,11.4*,-0.3,-0.4,nt
Cc1cc(NC(=O)CSc2nnc(-c3cccc(Cl)c3)o2)no1,-2.5,0.1,-0.3,-1.1,0.9
CSc1sc(C(=O)NN)c2c1C1(CCC2)SCCS1,0.8,1.0,0.0,-0.7,5.8*
Cc1ccc(NCc2nnc(SCC(N)=O)n2CC2CCCO2)c(C)c1 (stereo not drawn),-0.9,2.4,-0.2,-1.1,5.5*
COc1ccccc1NS(=O)(=O)c1cccc(C(=O)NCC(c2ccco2)N2CCCC2)c1 (stereo not drawn),-2.7,0.4,-2.4,-1.8,-0.5
CCCCn1c(N)c(N(CC(C)C)C(=O)c2cc3c(s2)CCCCC3)c(=O)[nH]c1=O,-0.7,2.8,-1.4,-0.4,0.6
O=C(Cc1c(F)cccc1Cl)NCc1cccnc1,5.6*,3.3,0.0,-0.4,0.6
Cc1ccc(NC(=O)c2nc[nH]c2C(=O)Nc2ccc(C)cc2)cc1,-1.3,0.9,-0.9,-1.6,-0.2
Cc1oc(-c2ccccc2)cc1C(=O)Nc1ccccc1,1.5,4.9,-0.4,-1.1,-1.5
O=S1(=O)N[C@@H](Cc2ccccc2)COc2cccc(N3CCC[C@H]3CO)c21,0.6,0.9,4.1*,-1.2,nt
CCCCc1c(C)c2ccc(OCC(C)=O)cc2oc1=O,4.3,11.4*,1.8,0.5,3.5
COc1ccc(Br)c(-c2nc(CS(=O)(=O)c3ccc(F)cc3)no2)c1,-0.7,2.4,-0.4,-2.3,-1.6
Cc1ccc(NCCC(=O)c2cccs2)cc1Cl,4.1,11.8*,0.8,0.3,0.8
NS(=O)(=O)c1ccc(NC(=O)COC(=O)/C=C/c2ccc([N+](=O)[O-])cc2)cc1,0.1,-0.9,0.4,3.0*,-1.4
COc1ccc(C[N+]2=C(N)NC3=C4CCCCC4n4c(=O)n(-c5ccccc5)c(=O)n4C3C2)c(OC)c1 (stereo not drawn),-0.6,-0.3,-1.3,-1.5,nt
O=C(CSc1cccs1)Nc1cccc2ccccc12,4.6,10.7*,1.6,-0.1,0.7
COc1cccc(/C=C2\CCC(C3CCCC3)C2=O)c1OC (stereo not drawn),3.6,12.5*,2.1,-0.6,2.5
